This is one part of a sample in which hits are shown more often than they occur.
GFP derepression: epigenetic GFP locus derepression in mouse cells; mouse C127i GFP locus derepression, cytometry, 30 h; Potency, µM (highest dose often 46.1 µM); hit rate 0.09% among 68,000
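Derepression screen: silenced CMV-GFP reporter in murine C127i cells, 30 h compound incubation at 37 C, washed cells imaged by laser-scanning cytometer to enumerate GFP-expressing objects of 20 to 120 um.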
ERK AVP block: inhibitors of vasopressin-stimulated ERK signaling pathway. HEK293-V1b, vasopressin-stimulated pERK AlphaScreen. Potency, µM (top dose mostly 57.5 µM), hits mostly inhibitors. hit rate 0.99% among 72,000; further: nearly all actives have a fitted effect of over 55% in size
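Phosphorylated ERK1/2 detected via AlphaScreen bead proximity in lysates of V1b-expressing HEK293 cells given 25 nM vasopressin for 5 min after 30 min compound exposure (37 °C). AC50 from Hill equation; basal DMSO 0%, vasopressin 100%.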
Ub-GFP proteasome: ubiquitin-GFP accumulation via proteasome inhibition. Ubiquitin-GFP reporter cells, proteasome inhibition, GFP fluorescence; response scale: untreated = 0%, 10 µM MG-132 = 100%. Potency, µM (series often up to 45.9 µM), actives largely listed as activators. 67,000 tested, under 10 active. AID 526; active means well fitted activation curve with a large enough effect, not every such curve was filed as active; inconclusive means small, poorly fitted or top-dose-only effect, or another doubt; inactive means no such curve, though single readings can be large or run the other way
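U2OS cells expressing ubiquitin(G76V)-GFP, seeded overnight in 0.5% FBS medium, then treated 4 hr at 37 C across 46 uM to 2.9 nM. GFP-positive cells counted by laser cytometry (488 ex/515 em); %activity scaled between basal and 10 uM MG-132.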
Peg3 imprint: induces erasure of genomic imprints in mouse ES cells; hit rate 0.02% among 110,000; Potency, µM (series often up to 60.7 µM), usual class: activators; mouse ES Peg3-LacZ reporter, beta-gal luminescence, 40 h; AID 1948
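Readout: BetaGlo luminescence (5 min, room temp) for LacZ from the normally silent maternal Peg3 allele in female Peg3LacZ-Neo ES cells. Cells 300/well, 40 h, 37C, 5% CO2. Data normalized per plate to negative controls.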
HBB splicing: modulators of hemoglobin beta chain splicing; HBB splicing reporter cell assay, activation; EGFP reporter with mutant IVS2-654 intron; response scale: normalised to 500 nM splice-correcting PNA; Potency, µM (top dose mostly 46.1 µM), usual class: activators; hit rate 0.06% among 65,000; AID 925
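HeLa cells stably expressing EGFP interrupted by mutant beta-globin intron 2 (IVS2-654), 500/well in 2% FCS. Treated with compound for 2 days at 37C. Splicing correction scored as total well GFP intensity (488 nm excitation, 500-520 nm emission); 500 nM antisense PNA served as control.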
Of the large screens only hits and unclear results are named; the others gave an inactive call. Unless noted, the call rests on the fitted dose curve; in most records, active means well fitted curve in the direction sought with a large enough effect; inconclusive means small, poorly fitted or top-dose-only effect, or another doubt; inactive means no such curve, though single readings can be large; an effect the other way counts as inactive or inconclusive.

CCCCS(=O)(=O)/C=C\C=C/S(=O)(=O)CCCC	ERK AVP block 3.2µM, Ub-GFP proteasome inconclusive
CN1CCCN(C(=O)Cc2c(Cl)cccc2Cl)c2nc3ccccc3nc21	HBB splicing 10µM
CC1CC(=O)c2cnc(NCC3CCCO3)nc2C1 (centres undefined)	none
Cn1c(=O)n(CCc2ccccc2)c(=O)c2c1nc1n2CCCN1Cc1ccccc1	ERK AVP block inconclusive
Nc1nc(CN2CCN(c3ccccn3)CC2)nc(Nc2ccc(Cl)cc2)n1	ERK AVP block 32µM
CCOc1ccc(Nc2c3c(nc4ncnn24)CC(C)CC3)cc1 (centres undefined)	Peg3 imprint inconclusive (no result: HBB splicing)
O=C(CC(c1ccco1)S(=O)(=O)c1ccccc1)c1ccc(F)cc1 (centres undefined)	GFP derepression 3.2µM (no result: ERK AVP block, Ub-GFP proteasome, Peg3 imprint, HBB splicing)
Cc1cccc2cc(C#N)c(SCC(=O)N3CC(=O)Nc4ccccc43)nc12	GFP derepression 16µM, HBB splicing inconclusive
Cc1csc(NC(=O)CSCC(=O)Nc2ccccc2)n1	ERK AVP block 32µM
CN(C)c1ccc(NC(=S)c2ccccn2)cc1	GFP derepression inconclusive, ERK AVP block 16µM
Cc1cccc2cc(C#N)c(SCC(=O)N3CCC(C)CC3)nc12	none
Cc1ccc(S(=O)(=O)NCCOc2nc(N(C)C)nc(N3CCOCC3)n2)cc1	none
CC(C)N(CCC(=O)c1ccc2ccccc2c1)Cc1ccccc1	ERK AVP block 32µM
C=C[C@@]1(C)CC(=O)[C@@]2(O)[C@@]3(C)[C@H](O)CCC(C)(C)[C@@H]3[C@H](O)[C@H](OC(C)=O)[C@]2(C)O1	ERK AVP block inconclusive (no result: Peg3 imprint)
COC(=O)C1C(=O)c2c([nH]c(C(=O)OC3CCCCC3)c2C)CC1C (centres undefined)	none
CCc1cccc(NC(=O)CS(=O)Cc2nc(-c3ccc(C)cc3)oc2C)c1 (centres undefined)	ERK AVP block 32µM
CC(C)CN1CCC2(CC1)CCN(C(=O)c1cccn1C)CC2	none (no result: Peg3 imprint)
Cc1cc(NC(=O)CSc2nc3ccsc3c(=O)n2Cc2ccccn2)n[nH]1	none
Cn1cc(C(=O)c2ccc(F)cc2)cc1-c1nc2ccccc2n1C	ERK AVP block 25µM (no result: HBB splicing)
COC(=O)C1C(=O)c2c([nH]c(C(=O)OC3CCCC3C)c2C)CC1C (centres undefined)	ERK AVP block 32µM
N#Cc1cccc(-c2cc(NCc3cccs3)ncn2)c1	ERK AVP block 13µM
CCCn1c(=C(C#N)C#N)s/c(=C2\C=Cc3ccccc3N2CC)c1=O	none
Cc1sc2ncn(CC(=O)NCCCC(=O)N3CCN(c4ccccn4)CC3)c(=O)c2c1C	none
COc1ccc(C(=O)NCC(c2ccco2)S(=O)(=O)c2ccc(F)cc2)cc1 (centres undefined)	none (no result: GFP derepression, ERK AVP block, Ub-GFP proteasome, HBB splicing)
CCCC(c1nnnn1Cc1cccs1)N1CCN(C2CCCC2)CC1 (centres undefined)	none
c1ccc2[nH]c(CN3CCN(c4ncnc5c4oc4ccccc45)CC3)nc2c1	ERK AVP block 13µM
COc1ccc2[nH]cc(CCNc3ccnc(-c4ccccc4Cl)n3)c2c1	ERK AVP block 40µM, Peg3 imprint inconclusive
COc1cccc(N2CCN(Cc3nc(N)nc(Nc4ccccc4)n3)CC2)c1	none
Cc1csc(NC(=O)CSc2nc3ccccc3c(=O)[nH]2)n1	none (no result: HBB splicing)
CC(=O)c1cc(-c2nc3ccccc3n2C)n(C)c1	none
CCc1ccc(C2CC(c3ccc(Cl)cc3)n3nc(N)nc3N2)cc1 (centres undefined)	ERK AVP block inconclusive (no result: GFP derepression)
CCSC1=NC(=O)/C(=C2/C=Cc3ccccc3N2CC)S1	ERK AVP block 25µM
O=C(c1cccs1)c1no[n+]([O-])c1C(=O)c1cccs1	ERK AVP block 5µM
CCCCn1c(NCc2ccccc2O)nc2ccccc21	ERK AVP block 25µM (no result: GFP derepression)
Cc1cc2ncn(C3CC(=O)N(Cc4ccccc4)C3=O)c2cc1C (centres undefined)	ERK AVP block 32µM
CC#C[C@]1(O)CC[C@H]2[C@@H]3CCC4=CC(=O)CCC4=C3[C@H](c3ccc(N(C)C)cc3)C[C@@]21C	ERK AVP block 13µM (no result: HBB splicing)
O=S(=O)(Nc1cccc(-c2cn3ccsc3n2)c1)c1ccc(F)cc1	ERK AVP block 20µM
CCCCS(=O)(=O)/C=C\C1C2C=CC(C2)C1S(=O)(=O)CCCC (centres undefined)	none
O=C1CC(c2cccs2)Cc2nc(NCC3CCCO3)ncc21 (centres undefined)	ERK AVP block 20µM
C=C[C@@]1(C)CC(=O)[C@@]2(O)[C@@]3(C)[C@@H](O)CCC(C)(C)[C@@H]3[C@H](OC(=O)CCN(C)C)[C@H](OC(C)=O)[C@@]2(C)O1	ERK AVP block 1µM (no result: HBB splicing)
CCCCn1c(NCc2ccc(OC)cc2O)nc2ccccc21	none (no result: GFP derepression, ERK AVP block, Ub-GFP proteasome, HBB splicing)
CCOC(=O)c1c(C)[nH]c(C)c1-c1ccccc1OC	none
CC(C)CC(=O)Nc1cccc(-c2cn3ccsc3n2)c1	ERK AVP block 16µM
CC1CCCCN1C(=O)CSc1nc2ccsc2c(=O)n1Cc1ccccn1 (centres undefined)	ERK AVP block 25µM
Nc1ccc(-c2nc3ccc(-c4nc5ccc(N)cc5[nH]4)cc3[nH]2)cc1	ERK AVP block 13µM (no result: GFP derepression, Ub-GFP proteasome, HBB splicing)
COc1ccc2[nH]cc(CCNc3ccnc(-c4cccc(NS(C)(=O)=O)c4)n3)c2c1	ERK AVP block 13µM
CN(C)S(=O)(=O)c1ccc(NC(=O)c2ccccn2)cc1	ERK AVP block inconclusive
CCOC(=O)c1c2c(n3ccccc13)C(=O)c1ccccc1C2=O	ERK AVP block inconclusive, HBB splicing 3.2µM
COc1ccc(Cc2nnn(CC(=O)O)n2)cc1	none
CCC1(C)Cc2c(sc3nc(NC)n(C)c(=O)c23)CO1 (centres undefined)	none
Cn1c(=O)n(CCc2ccccc2)c(=O)c2c1nc1n2CCCN1CCc1ccccc1	ERK AVP block 13µM (no result: Ub-GFP proteasome)
Cc1ccc(NC(=O)C(C)Sc2nc(-c3ccccc3)c(C#N)c(=O)[nH]2)c(C)c1 (centres undefined)	none (no result: GFP derepression, ERK AVP block, Ub-GFP proteasome, HBB splicing)
CCOC(=O)CSc1nc2ccccc2c(=O)n1CC1CCC(C(=O)NCc2ccco2)CC1 (centres undefined)	none
Cc1nn(C)cc1CNC(=O)c1cnn2c(C(F)F)cc(C3CC3)nc12	ERK AVP block 7.9µM
COc1ccc(NC(=O)c2c(-c3ccc(C)cc3)nnc3ccccc23)cc1Cl	none (no result: GFP derepression, ERK AVP block, Ub-GFP proteasome, HBB splicing)
CCC(C)(C)NC(=O)C(c1ccco1)N(C(=O)c1csnn1)c1cccc(F)c1 (centres undefined)	none (no result: HBB splicing)
CCC(=O)Nc1cccc(-c2cn3ccsc3n2)c1	none
COc1ccc2c(c1OC)C(Cc1ccccc1)N1CCc3cc4c(cc3C1=C2)OCO4 (centres undefined)	ERK AVP block 6.3µM (no result: GFP derepression, Ub-GFP proteasome, HBB splicing)
